Compound activity: PubChem, National Center for Advancing Translational Sciences (NCATS)
Rows were chosen to be rich in hits. Some 1.8% of all compounds tested hit in one or more screens of this group.
HTT aggregate = mutant huntingtin aggregation inhibition | hit rate 1.1% among 220,000 | Potency, µM (series often up to 46.1 µM), for the others: top-dose activity change, negative = inhibition, usual class: inhibitors | PC12 HttQ103-GFP aggregates, Acumen cytometry, 40 h | AID 1688; also: % is scaled to controls: 0 for no effect and ±100 for the full control effect; nearly all actives have a fitted effect of over 60% in size
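Inducible Q103 Huntingtin exon 1–GFP PC12 line, 1500 cells/well in phenol red free DMEM with 5% equine and 5% calf serum. Tebufenozide 100 nM induced expression; compounds titrated; aggregates quantified by cytometry.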
L3MBTL1 block = inhibitors of human L3MBTL1; hit rate 0.66% among 230,000; Potency, µM (doses to about 57.1 µM), inactives show at the highest dose activity, negative = inhibition, hits mostly inhibitors; AlphaScreen L3MBTL1–H3K9me1 peptide binding; Q9Y468; also: % is scaled to controls: 0 for no effect and ±100 for the full control effect; nearly all actives have a fitted effect of over 60% in size
Target sequence (Q9Y468 whole entry, looked up): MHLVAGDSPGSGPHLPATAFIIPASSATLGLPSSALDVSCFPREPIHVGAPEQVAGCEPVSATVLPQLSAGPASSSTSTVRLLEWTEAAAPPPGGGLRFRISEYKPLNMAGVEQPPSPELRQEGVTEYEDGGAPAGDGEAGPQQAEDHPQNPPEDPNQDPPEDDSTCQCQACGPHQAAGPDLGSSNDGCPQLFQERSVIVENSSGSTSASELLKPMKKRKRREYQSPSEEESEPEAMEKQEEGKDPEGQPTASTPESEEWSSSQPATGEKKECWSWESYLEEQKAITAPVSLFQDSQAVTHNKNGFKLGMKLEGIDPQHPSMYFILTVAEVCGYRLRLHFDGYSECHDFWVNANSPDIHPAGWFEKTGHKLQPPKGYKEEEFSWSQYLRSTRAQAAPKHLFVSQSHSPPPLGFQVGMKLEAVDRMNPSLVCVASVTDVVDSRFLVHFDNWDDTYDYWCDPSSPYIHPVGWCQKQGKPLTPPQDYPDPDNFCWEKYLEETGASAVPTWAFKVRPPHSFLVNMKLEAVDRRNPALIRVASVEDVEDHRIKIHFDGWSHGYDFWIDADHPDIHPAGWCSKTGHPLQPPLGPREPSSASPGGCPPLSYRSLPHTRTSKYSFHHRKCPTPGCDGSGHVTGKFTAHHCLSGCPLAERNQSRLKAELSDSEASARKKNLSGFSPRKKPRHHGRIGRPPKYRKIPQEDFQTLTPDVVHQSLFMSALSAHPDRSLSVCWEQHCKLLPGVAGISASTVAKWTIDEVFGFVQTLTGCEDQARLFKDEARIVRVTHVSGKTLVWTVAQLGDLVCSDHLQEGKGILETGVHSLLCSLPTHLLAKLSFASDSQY
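AlphaScreen assay: L3MBTL1 (50 nM final) was preincubated 30 min at room temperature with biotinylated H3(1-15)K9me1 peptide (75 nM final), then 30 min with library compounds; streptavidin donor and nickel chelate acceptor beads (10 ug/mL final) added, 30 min dark.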
HTT ATP protect = Huntington cell model cytoprotection by ATP luminescence; hit rate 0.14% among 230,000; Potency, µM (series often up to 56.4 µM), for inactives: cytoprotection (ATP increase), hits mostly activators; PC12 HTT-Q103 induced, cytoprotection, ATP luminescence, 40 h; also: % of control where 0% means no effect; nearly all actives have a fitted effect of over 45% in size
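Rat PC12, Q103 Htt exon1-GFP fusion, ecdysone promoter; tebufenozide inducer 100 nM final; compound titration; qHTS, 1500 cells/well; ATPlite luminescent read.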
KDM4E inh = JMJD2E (human) inhibition. B2RXH2. JMJD2E catalytic domain, FDH-coupled NADH fluorescence (FDH is formaldehyde dehydrogenase). Potency, µM (doses to about 57.1 µM), without a hit: at the highest dose activity change, negative = inhibition, actives largely listed as inhibitors. hit rate 1.6% among 230,000. AID 2147; active = well fitted inhibition curve with a large enough effect, not every such curve was filed as active; inconclusive = small, poorly fitted or top-dose-only effect, or another doubt; inactive = no such curve, though single readings can be large or run the other way;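 also: 0% = wells with enzyme and -100% = buffer wells without enzyme; nearly all actives have a fitted effect of over 50% in size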
Starred values were filed as active, the others as inactive; ? = inconclusive; · = no result shown; ! = a repeat was not active; [ ] = another dose, or the depositor's remark. Unless noted, calls follow the shape of the dose curve; as a rule, active = well fitted curve in the direction sought with a large enough effect; inconclusive = small, poorly fitted or top-dose-only effect, or another doubt; inactive = no such curve, though single readings can be large; an effect the other way counts as inactive or inconclusive. Potency is read from the fitted curve at half-maximal effect.

SMILES | HTT aggregate | L3MBTL1 block | HTT ATP protect | KDM4E inh
CCc1ccccc1N1CSC2=C(C#N)C(c3ccccc3F)CC(=O)N2C1 (stereo not drawn) | 24% | -4% | 2% | 32µM*
O=C(NN=C1c2ccccc2-c2ccccc21)c1ccccc1 | -2% | 3.2µM* | -9% | -26%
O=C1NCCCc2c1oc1ccc(O)cc21 | 22µM* | 44% | -35% | -8%
COc1ccc(-n2nc3c(N4CCCC(C(=O)NCc5ccccc5C)C4)nnc(C)c3c2C)cc1 (stereo not drawn) | · | 5% | · | ·
Cc1ccc(/C=C2/NC(=O)N(Cc3ccccc3)C2=O)o1 | 26% | -2% | · | 11µM*
COC(=O)NC(c1cccc(F)c1)C(C(C)=O)C(=O)OC (stereo not drawn) | · | · | 3%[10 µM] | ·
CC(=O)Oc1c(C)cc(OCC(O)CNC(C)C)c(C)c1C (stereo not drawn) | -14% | · | -42% | ·
Cc1noc(C)c1C(=O)N1CCC2(CCN(Cc3nccs3)CC2)CC1 | · | · | 9% | ·
C[C@@H](NC(=O)/C(C#N)=C/c1ccc(O)c(O)c1)c1ccccc1 | · | -27% | -17% | 22µM*
Cc1[nH]c2ccccc2c1/C=N/NC(=O)CCC(=O)NCc1ccccc1 | -7%[9.22 µM] | -6% | -22%[10 µM] | 0%
CCCCC#Cc1nc(N)c2ncn([C@@H]3O[C@@H](C(=O)NCC)[C@H](O)[C@@H]3O)c2n1 | · | · | -16%[1.9 µM] | ·
O=C(COC(=O)c1c2c(nc3ccccc13)CCN(Cc1ccccc1)C2)Nc1c(F)cccc1F | 4% | -9% | -5%[10 µM] | ?
COc1cc(OC)cc([C@H](CNc2ncnc3c2ncn3[C@@H]2O[C@@H](CO)[C@H](O)[C@@H]2O)c2ccccc2C)c1 | · | · | 23%[1.9 µM] | ·
C=CCc1cccc(/C=N/NC(=O)C(C)Nc2cccc(C)c2)c1O (stereo not drawn) | 11µM* | -14% | -128% | 20µM*
O=C(CCCN1C(=O)/C(=C/c2cccs2)SC1=S)Nc1ccccn1 | 36%[9.22 µM] | 35µM* | -9%[10 µM] | -12%
CC(=O)N1CC[C@H]2CC(=O)CC[C@@]21C | · | · | -16%[96.6 µM] | ·
CCN(CC)C(=O)[C@@]1(c2ccccc2)C[C@@H]1CN | -3% | · | 1% | ·
COc1cccc([C@@H]2Oc3ccc(Br)cc3C(=O)[C@H]2OC(=O)Nc2ccc(C)c(Br)c2)c1 | · | · | ? | 5%
Cc1cccc(C)c1NC(=O)C(NC=O)c1ccc(Cl)cc1 (stereo not drawn) | -18% | 5% | -3%[10 µM] | 7%
CCNc1nc(NCC)nc(OCC(=O)O)n1 | 37%[9.22 µM] | · | 37%[10 µM] | 5%
CC(=O)c1ccccn1 | · | 8% | 5% | ·
CCC(C)NC(=O)CSc1nc(-c2cccs2)cc(C(F)(F)F)n1 (stereo not drawn) | 13µM* | · | -13%[10 µM] | 11%
Cc1ccc2ncccc2c1 | · | -7% | 9% | ·
CC1CCN(C2=C(NS(=O)(=O)c3ccc(Cl)cc3)C(=O)c3ccccc3C2=O)CC1 | ? | 16µM* | 11%[10 µM] | -9%
O=c1cc(-c2ccccc2O)oc2c1ccc1ccccc12 | · | · | 0.45µM*! | 5%
SMILES | HTT aggregate | L3MBTL1 block | HTT ATP protect | KDM4E inh
CCOC(=O)c1cnc(-n2[nH]c(C)cc2=O)[nH]c1=O | -2% | 3.2µM* | 17% | ?
CN(CC(=O)Nc1ccc(F)cc1)C(=O)c1cc2c(s1)CCCCC2 | · | 8% | · | ·
COc1cccc(C2NC(c3cccc(OC)c3O)C(C)C(=O)C2C)c1O (stereo not drawn) | -19% | -3% | -5% | 20µM*
O=C(NNC(=O)c1cccc(-n2cccc2)c1)c1ccc(F)cc1 | · | 22µM* | · | ·
CC1=CC(C)(C)Nc2ccc(OC(=O)CN3C(=O)c4ccccc4C3=O)cc21 | ? | -25% | · | 0%
O=C(Oc1c(CN2CCOCC2)cc(Cl)c2cccnc12)c1ccc(F)cc1 | 1µM* | ? | -98%[10 µM] | 2%
CCN(CC)c1ccc2cc(-c3nnc(-c4ccccc4)o3)c(=O)oc2c1 | 7.1µM* | 16% | 15%[10 µM] | ?
CN(C)c1ncc2nc(-c3cccc(C#N)c3)c(=O)n(C[C@H]3CCCO3)c2n1 | · | · | -43% | ·
CCn1c2ccccc2c2cc(CN3CCN(Cc4cc(OC)ccc4O)CC3)ccc21 | ? | -28% | · | 18µM*
NC(=O)c1c(NC(=O)CSc2nnc(-c3ccco3)n2-c2ccccc2)sc2c1CCC2 | -5% | 10µM* | -80% | ?
C/C(=N\NC(=O)CSCc1ccc([N+](=O)[O-])cc1)c1ccccc1 | -9% | · | -6% | 10%
Cc1cc(N2CCN(C/C=C/c3ccccc3)CC2)n2ncnc2n1 | 3.5µM* | -3% | ? | -14%
Nc1ccccc1Sc1nc2ccccc2[nH]1 | -3% | ? | -17% | 13µM*
COc1ccccc1-n1c(SCc2cc(=O)oc3cc(O)ccc23)nc2ccccc2c1=O | 27% | -13% | 12%[0.074 µM] | ?
O=C(NCc1ccccc1)c1ccc2nc(-c3ccco3)c(-c3ccco3)nc2c1 | 5% | · | -1% | ?
NS(=O)(=O)c1ccc(CCNC(=O)c2ccc3nccnc3c2)cc1 | · | 16µM* | · | ·
Cc1cccc(CNc2ccnc(-c3ccc(N(C)C)cc3)n2)c1 | · | · | -56% | ?
CCc1nc(SCC(=O)Nc2nc3c(s2)CCCC3)c2ccccc2n1 | · | -9% | 25µM* | 1%
COc1cccc(N(C(=O)CCl)C(C(=O)NCCc2ccccc2)c2cccs2)c1 (stereo not drawn) | 22µM* | 10% | -63%[10 µM] | -1%
COC(=O)[C@@]1(Cc2ccccc2)C=C[C@@H](C)N1C(=O)c1ccccc1 | · | · | -39% | 6%
COc1ccc(CCNc2c(C)c(C)nc3ncnn23)cc1 | ? | 3% | -54%[10 µM] | 7%
CN1\C(=C/C=C/C=C/C=[N+](C)C)C(C)(C)c2ccccc21 | 10µM* | ? | -42% | ?
C=C(CO)[C@H]1Cc2c(ccc3c(=O)c4c(oc23)COc2cc(OC)c(OC)cc2-4)O1 | · | · | -12% | ·
CO/C=C\C=C/c1nnn(-c2ccc(Cl)cc2)n1 | 10% | -9% | · | 25µM*
COc1ccc(OCc2cc(-c3ccc(Cl)cc3)no2)cc1 | -20% | 36% | -2%[10 µM] | 2%
